Assay results: PubChem BioAssay (NCI)
The panel holds about 83,000 compounds, 20% with a hit somewhere; the sample as a whole holds those more often.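 Cell lines were cultured in 96-well plates, exposed to a single compound concentration, and assessed for percent growth 48 hours later.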 Unmarked numbers belong to inactive results. Activity calls are given as the source filed them. The calls were made as follows: active = growth percent below 10; inactive = the rest.

Each compound was assayed on MALME-3M melanoma (assay: NCI-60 one-dose screen, 48 h (100 = growth as untreated, 0 = no growth, -100 = all killed)). Conditions: 10 µM unless noted.

| SMILES | growth |
| --- | --- |
| COc1ccc(/C=C/C(=O)/C=C(/C=C/c2ccc(OC)c(OC)c2)OB(F)F)cc1OC | 25.4% |
| COc1cc(/C=C/C(=O)/C=C/c2cc3ccc(Cl)cc3[nH]c2=O)ccc1O | 101% |
| CCCCn1c(=O)c(/C=C/C(=O)/C=C/c2cc3ccccc3n(CCCC)c2=O)cc2ccccc21 | 8.02% (active) |
| COc1ccc(-c2nc(C#N)c(NCC(c3ccco3)N3CCCC3)o2)cc1 (stereo not drawn) | 51.2% |
| N#C/C(=C/c1ccc(O)c([N+](=O)[O-])c1)c1nc(-c2ccc([N+](=O)[O-])cc2)cs1 | 30.5% |
| C=C1C(=O)O[C@H]2[C@H]1CC/C(COC(=O)CCCCC(=O)OC/C1=C/CC[C@@]3(C)O[C@H]3[C@H]3OC(=O)C(=C)[C@@H]3CC1)=C\CC[C@@]1(C)O[C@@H]21 | 25.5% |
| CCOC(=O)c1c(C(F)(F)F)n([O-])c2ccc(Cl)cc2[n+]1=O | -84.5% (active) |
| COc1ccc(-c2nc(C#N)c(NCC(c3ccc(Cl)cc3)N3CCCCC3)o2)cc1 (stereo not drawn) | 91.4% |
| O=CN1N=C(c2ccc(Cl)cc2)CC1c1cccc(Nc2ccnc3cc(C(F)(F)F)ccc23)c1 (stereo not drawn) | 77.5% |
| O=C(CCCCCCCCC(=O)Nc1cccc(C2=NCCN2)c1)Nc1cccc(C2=NCCN2)c1 | 69.8% |
| CCOC(=O)C1CCN(S(=O)(=O)/N=C2/NC(=O)NC2=C(Cl)Cl)CC1 | -60% (active) |
| S=c1ssnc1-c1cc2ccccc2o1 | 79.8% |
| NS(=O)(=O)c1ccc(C2C3=C(CCCC3=O)OC3=C2C(=O)c2ccccc2C3=O)cc1 (stereo not drawn) | -97.4% (active) |
